SMILES strings stand for the structures. Hit rate of the full screen: of about 290,000 compounds, about 27,000 (9.3%) were called active. The list comes from a sample in which actives are over-represented; it also holds similar structures and randomly drawn compounds. Values without a mark were called inactive. Rule as the data show it: active = inhibition mostly above about 28% (no sharp cut-off); inactive = mostly below about 43%.

The values below come from PubChem BioAssay AID2315 (National Center for Advancing Translational Sciences (NCATS), 2010).

This assay can be described thus: A qHTS for Small Molecule Inhibitors of Shiga Toxin. Also: 0% is about no effect. Conditions: Vero cells, Shiga toxin protein synthesis inhibition reporter; at 38.7 µM, stronger effect = higher value. A general note: qHTS replaces the single test concentration by a dilution series.
Usually inhibition stands for the drop in the measured response relative to a control, in per cent. Regarding `CN(C(=O)COC(=O)c1nc(Cl)ccc1Cl)C1CCS(=O)(=O)C1` (stereo unspecified), the inhibition was -15.4%.

For `Cc1nc(N)sc1N=Nc1c(C)n(C)n(-c2ccccc2)c1=O`, the inhibition is 2.84%.

`CCOc1ccc(S(=O)(=O)N2CCC(c3ccccc3)CC2)cc1C(=O)O`: the inhibition is -1.98%.

Turning to `COc1ccccc1N(CC(=O)N/N=C(\C)c1ccccc1O)S(=O)(=O)c1ccc(C)cc1`, the inhibition is -3.24%.

With `COc1ccc(NC(=O)c2cccc3c2C(=O)N(CC2CCCO2)C3)cc1OC` (stereo unspecified), the inhibition was 3.68%.

Consider `Cc1cc(C)c2nc(SCCC#N)nc(C)c2c1`, for which the inhibition is 27.9%.

Consider `C[C@@H](NC(=O)[C@@H]1Cc2ccccc2CN1)C(=O)NC1CCCC1`, for which the inhibition was -1.81%.

As to `COc1ccc(NC(=O)N2CCC3(CC2)OCCO3)c(OC)c1`, the inhibition was 13.6%.

On to `CCOc1ccccc1/C=N/NC(=O)CNC(=O)COc1ccccc1`, for which the inhibition is 11.6%.

For the compound `COC(C(=O)Nc1ccc(C(C)=O)cc1)c1ccccc1` (stereo unspecified), the inhibition is 10.3%.

With `CC(=O)Oc1ccc(-c2cccc(C(=O)N3CCCCC3)c2)cc1`, the inhibition was 37.3%.

Turning to `COc1ccc(C(CC(=O)c2ccccc2)S(=O)(=O)c2ccccc2)cc1` (stereo unspecified), the inhibition was 26.9% (active).

Regarding `CSc1nnc(NC(=O)c2nc(S(=O)(=O)Cc3ccc(C)cc3)ncc2Cl)s1`, the inhibition is 85.5% (active).

Take `O=C(Oc1ccc(F)cc1)N1CCOCC1`: the inhibition was -2.55%.

For `c1ccc(C2=Nc3cccc4cccc(c34)N2)cc1`, the inhibition is 3.03%.

Take `CCN(CC)CCn1cnc2c1c(=O)[nH]c(=O)n2Cc1ccccc1`: the inhibition was -12.7%.

Consider `O=C(CSc1nc2ccccc2[nH]1)N/N=C/C=C\c1ccccc1[N+](=O)[O-]`, for which the inhibition was 30.8%.

As for `COC(=O)C(C)n1cnc2c(nnn2-c2cccc(Cl)c2)c1=O` (stereo unspecified), the inhibition was 26%.

Turning to `CSc1ncc(Cl)c(C(=O)Nc2cc(C)ccc2C)n1`, the inhibition is -0.876%.

In the case of `CC(C)=C(NC(=O)c1ccccc1)C(=O)N/N=C(\C)c1ccccc1O`, the inhibition is -2.93%.

For `Cn1cncc1COC(=O)c1ccc(Cl)cc1`, the inhibition is 0.74%.

With `CC(Oc1cccc(Cl)c1)C(=O)NC1CC(C)(C)NC(C)(C)C1` (stereo unspecified), the inhibition is -11.3%.

For the compound `CC(C)=C(NC(=O)c1ccco1)C(=O)NCCc1nc2ccccc2[nH]1`, the inhibition was 7.12%.

As to `COc1cccc(C(=O)Nc2ccc(N3CCCC3)cc2)c1`, the inhibition is 47.9% (active).

Turning to `Cc1ccc(-c2csc(NC(=O)Cc3cccs3)n2)cc1C`, the inhibition is 37.6%.

Turning to `COCCCNc1nc2ccccc2nc1NS(=O)(=O)c1ccc(F)cc1`, the inhibition was 2.37%.
